Screens (PubChem BioAssay)
Only some compounds are listed: those with a hit (about 3.9% of all), similar ones and a draw of the others.
ALR inh: human ALR oxidase inhibition via reduced H2O2 | actives 3.8% (n = 290,000) | inhibition, % (test concentration not listed) | P55789 | purified ALR, DTT oxidation, H2O2 HRP-luminol luminescence;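 active = mean replicate inhibition above about 79%, with every replicate also reaching it, limit read from the data; inconclusive = only one of the two criteria met; inactive = mean below limit and not every replicate reaching it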
Glyco luc inh: blocks N-linked glycosylation in D54 reporter cells; reporter increase, % at 12.5 µM; actives 0.23% (n = 360,000); AID 588692; D54 ERlucT glycosylation luciferase reporter, 24 h; percent of 100 nM tunicamycin response;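 active = mean luciferase reporter signal, scaled so untreated is 0 and the glycosylation-blocking control 100, at or above a set limit in every replicate; inconclusive = mean reaches the limit but not every replicate does; inactive = mean below the limit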;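 also: luciferase carries N-glycosylation sites so blocking glycosylation raises the light; 0% = median of neutral control wells and 100% = median of 100 nM tunicamycin wells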
SUMO Mot1 rescue: inhibitors of SUMOylation pathway: yeast Mot1-301 growth rescue; AID 2716; S. cerevisiae Mot1-301 growth rescue, ATP luminescence, 38.5C; percent above DMSO median, 100 means doubled; actives 1% (n = 320,000); growth rescue, % at 18.8 µM;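 active = every valid replicate shows activation above 250% relative to neutral control wells; inactive = the rest, any valid replicate at or below 250%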;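 also: OY570 slx delta 5 strain wells were the positive control but not used for scaling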
CASP6 VEID inh: caspase-6 (human) enzyme inhibition | actives 0.53% (n = 350,000) | purified caspase-6, Z-VEID-R110 cleavage fluorescence | inhibition, % at 12.5 µM;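 active = mean inhibition across replicates at least about 35%, with every replicate also reaching that limit, limit read from the data; inconclusive = only one of the two criteria met; inactive = neither criterion met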;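 also: 0% = median of neutral control wells and 100% = no fluorescence left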
NSD2 HMT inh: blocks human histone methyltransferase NSD2. actives 0.54% (n = 310,000). NSD2 peptide methylation, AlphaScreen, 120 min. inhibition, % at 12.5 µM; in the data active = inhibition above about 50%
Target sequence (O96028 whole entry, looked up): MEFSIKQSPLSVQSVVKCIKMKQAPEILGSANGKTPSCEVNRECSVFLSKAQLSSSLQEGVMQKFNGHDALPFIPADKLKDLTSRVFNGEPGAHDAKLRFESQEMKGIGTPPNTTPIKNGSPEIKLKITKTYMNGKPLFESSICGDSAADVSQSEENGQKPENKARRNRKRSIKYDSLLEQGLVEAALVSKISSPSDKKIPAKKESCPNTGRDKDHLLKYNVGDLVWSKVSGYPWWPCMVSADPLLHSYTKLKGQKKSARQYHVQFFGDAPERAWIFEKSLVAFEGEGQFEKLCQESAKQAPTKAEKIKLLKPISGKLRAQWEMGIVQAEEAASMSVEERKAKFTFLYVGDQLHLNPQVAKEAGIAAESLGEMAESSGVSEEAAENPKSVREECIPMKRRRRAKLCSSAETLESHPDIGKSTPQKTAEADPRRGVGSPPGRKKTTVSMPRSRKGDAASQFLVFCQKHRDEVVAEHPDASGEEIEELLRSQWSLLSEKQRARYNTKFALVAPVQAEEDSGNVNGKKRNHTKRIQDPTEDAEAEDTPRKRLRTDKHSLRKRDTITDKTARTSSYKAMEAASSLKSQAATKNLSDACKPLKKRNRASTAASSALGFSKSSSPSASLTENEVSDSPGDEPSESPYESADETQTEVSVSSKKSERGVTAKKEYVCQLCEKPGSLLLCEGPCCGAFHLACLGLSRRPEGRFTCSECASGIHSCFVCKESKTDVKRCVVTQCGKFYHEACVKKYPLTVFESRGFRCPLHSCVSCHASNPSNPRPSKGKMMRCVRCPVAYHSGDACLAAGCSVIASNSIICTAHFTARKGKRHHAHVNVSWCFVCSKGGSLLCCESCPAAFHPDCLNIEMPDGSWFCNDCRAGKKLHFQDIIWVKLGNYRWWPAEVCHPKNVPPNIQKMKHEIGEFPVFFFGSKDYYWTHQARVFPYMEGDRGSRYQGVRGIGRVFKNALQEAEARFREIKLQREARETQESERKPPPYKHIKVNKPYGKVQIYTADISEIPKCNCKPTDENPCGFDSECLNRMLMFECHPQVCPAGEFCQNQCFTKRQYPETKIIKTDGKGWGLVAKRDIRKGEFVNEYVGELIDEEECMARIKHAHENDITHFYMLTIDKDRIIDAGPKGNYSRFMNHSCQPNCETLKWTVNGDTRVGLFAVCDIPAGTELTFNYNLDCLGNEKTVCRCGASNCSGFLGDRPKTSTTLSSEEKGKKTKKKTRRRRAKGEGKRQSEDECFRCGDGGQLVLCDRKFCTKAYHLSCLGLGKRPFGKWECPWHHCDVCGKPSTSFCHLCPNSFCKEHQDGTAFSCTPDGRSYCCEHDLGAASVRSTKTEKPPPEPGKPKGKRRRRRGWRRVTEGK
CDK5 inh: inhibitors of human CDK5/p35 kinase; Q00535+Q15078; Recombinant CDK5/p35, ADP-Glo luminescence, 60 min; inhibition, % at 10 µM; actives 0.01% (n = 330,000); AID 488839;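 active = highest replicate inhibition of at least 50% and at least 75% of replicates reaching 50%; inconclusive = only one of the two criteria met; inactive = both criteria failed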;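 also: plate controls were DMSO neutral control for no effect and GW8510 at 10 µM for full effect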
Mot1 SUMO dose: SUMO pathway inhibitors in yeast Mot1-301 growth; S. cerevisiae Mot1-301 galactose growth, ATP luminescence, 24 h; -100 = growth of slx-deleted rescue strain; AID 493004; 2,300 tested, under 10 active; growth activity, percent, % at 42 µM; shares compounds with SUMO Mot1 rescue;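 active = Signal drops as the depositor expects, and the fitted half-maximal dose is no more than ten times the top valid tested dose; inconclusive = Poor fit, or a flat curve whose signal drops by 30% to 70%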;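 also: more negative values mean stronger growth rescue toward the control strain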
Starred values were filed as active, the others as inactive; ? = inconclusive; / = no result given; + = active, no number.

SMILES | ALR inh | Glyco luc inh | SUMO Mot1 rescue | CASP6 VEID inh | NSD2 HMT inh | CDK5 inh | Mot1 SUMO dose
C[C@@]12C(=O)Nc3cc(F)ccc3C(=O)N1[C@H]1c3ccccc3OC[C@@H]1[C@@H]2c1ccccc1 | 6.0 | 26.0* | + | / | / | 2.1 | 0.3
COc1cc(/C=C2\CCC/C(=C\c3ccc(O)c(OC)c3)C2=O)ccc1O | / | ? | -15.1 | 16.8 | 12.0 | -0.2 | /
O=C(NC1CCCCC1)c1n[nH]c2c1CCCCC2 | 54.5 | -23.1 | 363.7* | 0.5 | / | 4.1 | -1.7
O=C1c2cccc([N+](=O)[O-])c2C(=O)N1c1ccccc1 | -7.9 | 1.5 | 9.1 | 1.8 | 3.9 | -1.9 | /
CCCNC(=O)Nc1ccc2c(c1)C(=O)N(C)C[C@@H](OC)[C@H](C)CN(C(=O)c1ccccc1F)[C@@H](C)CO2 | / | / | / | 3.5 | / | / | /
C[C@H](CO)N1C[C@H](C)[C@@H](CN(C)S(=O)(=O)c2ccccc2)Oc2ccc(NC(=O)C3CC3)cc2CC1=O | / | / | / | -2.4 | / | / | /
COc1ccc(NC(=O)CN(C)C(=O)/C=C/c2cn(-c3ccccc3)nc2-c2ccc(F)cc2)cc1 | 0.8 | -0.7 | 566.9* | -1.0 | 0.7 | -6.3 | 0.8
COC(=O)c1sc(NC(=O)c2ccc(Cn3cc(Cl)cn3)o2)c(C#N)c1C | 88.5* | 1.6 | + | / | -3.7 | -2.4 | -0.9
Cc1ccc(Nc2cc(C)nc(NCc3ccccc3)n2)cc1 | 2.3 | -0.6 | -27.2 | -2.4 | -2.2 | 1.4 | /
CN1CCCC(n2nc(Cc3ccc(Cl)cc3)c3ccccc3c2=O)CC1 (configuration not stated) | -2.4 | 0.7 | 395.7* | 14.6 | / | -0.3 | -0.1
CCC(=O)Nc1ccc2c(c1)C(=O)N(C)[C@@H]1CC[C@@H](CC(=O)NCCOC)O[C@@H]1CO2 | / | / | / | -2.0 | / | / | /
COc1cc2c(cc1OC)CN(C(=O)Cc1c(F)cccc1Cl)CC2 | 0.6 | -3.0 | 475.3* | 1.3 | 0.5 | -0.6 | 0.5
Cn1c(=O)nc2n(Cc3ccccc3)c3ccccc3cc-2c1=O | 1.3 | 2.0 | 417.0* | 0.1 | 0.7 | / | -0.5
O=C(NCCNc1ccc(Cl)cc1[N+](=O)[O-])c1ccccc1F | -3.4 | -0.3 | 473.7* | -0.6 | -2.0 | 0.5 | 0.3
CCCN(C)C[C@H]1OCCCC[C@@H](C)Oc2ccc(NC(=O)NC(C)C)cc2C(=O)N([C@H](C)CO)C[C@@H]1C | / | / | / | -4.2 | / | / | /
Cc1ccc(S(=O)(=O)N2C[C@H](O)COC[C@@H]3O[C@@H](CC(=O)N[C@H]4CCN(Cc5ccccc5)C4)CC[C@H]32)cc1 | / | / | / | 1.2 | / | / | /
COC(=O)c1ccc(CSc2nnc(-c3ccccc3)n2C)o1 | 10.3 | 8.4 | -1.2 | 4.1 | 2.7 | -1.9 | /
Cc1cc(=O)[nH]c(SCC(=O)Nc2ccc(S(=O)(=O)N3CCOCC3)cc2)n1 | / | 2.4 | -11.3 | / | 0.7 | -0.9 | /
O=C(c1cccnc1)N1C[C@@H]2[C@H](c3ccccc31)[C@H](CO)N2C(=O)C1CC1 | / | / | / | 2.8 | / | / | /
O=C(c1cc(-c2ccccc2)nc2ccccc12)N1CCOCC1 | -2.8 | -0.4 | 79.7 | / | -1.3 | 0.9 | /
COc1ccc(NC(=O)O/N=C/c2ccccc2)cc1 | -35.2 | -1.1 | 12.8 | 2.0 | -1.6 | 0.0 | /
O=C(CSc1ccccc1)Nc1ccc(N2CCOCC2)cc1 | 71.8 | 1.7 | -19.7 | / | 6.4 | -0.8 | /
CC1=CC(C)(C)N(C(=O)CN2C(=O)CCC2=O)c2ccccc21 | 0.5 | 0.2 | -15.7 | 0.2 | -1.1 | -8.5 | /
O=C1CCN(Cc2ccccc2)CCN1CCOc1ccccc1 | -0.4 | -7.4 | 857.8* | 1.8 | / | 0.9 | -0.2
Cn1c(CSc2nc3ccccc3s2)nnc1SCC(=O)NCCN1CCOCC1 | -3.0 | 2.4 | 913.3* | / | -1.7 | 0.4 | -0.3
SMILES | ALR inh | Glyco luc inh | SUMO Mot1 rescue | CASP6 VEID inh | NSD2 HMT inh | CDK5 inh | Mot1 SUMO dose
Cc1nnc(NC(=O)CSc2nnc(CNC(=O)c3ccc(S(=O)(=O)N(C)C)cc3)o2)s1 | 0.1 | 1.3 | -6.6 | 4.6 | -3.1 | -0.6 | /
Cc1ccc(C2C(C(=O)c3ccco3)=C(O)C(=O)N2c2nnc(C)s2)cc1 (configuration not stated) | / | 2.1 | 34.3 | / | -0.4 | -0.4 | /
CCCNC(=O)C[C@H]1CC[C@H]2[C@H](COc3ccc(NC(=O)c4cscn4)cc3C(=O)N2C)O1 | / | / | / | -0.8 | / | / | /
COc1ccccc1N1CCN(/N=C/c2cccc(O)c2)CC1 | 51.5 | -1.2 | -14.2 | 1.8 | 2.2 | 3.3 | /
CC(=O)c1ccc(NC(=O)Nc2cccc(Cl)c2)cc1 | -3.4 | -6.7 | -17.4 | / | -5.9 | -0.7 | /
COc1ccc(C(=O)NCC(=O)Nc2ccccc2)cc1OC | -4.1 | -1.0 | 449.2* | / | -1.3 | -0.5 | 0.6
COc1cc(C)c(Cl)c(C)c1S(=O)(=O)NCc1ccc2c(c1)OCO2 | 2.0 | 0.7 | 383.6* | / | -2.0 | -0.6 | -1.2
Cc1ccc(NS(=O)(=O)c2c(C)[nH]c(C)c2C(=O)N2CCCCC2)c(Cl)c1 | 2.7 | 2.1 | 476.6* | 7.3 | 4.1 | / | -0.1
O=C(CCN1CCCCC1)NCC[C@H]1CC[C@H](NC(=O)C2CCCC2)[C@@H](CO)O1 | / | / | / | -0.4 | / | / | /
Cn1c(SCC(=O)Nc2nnc(-c3ccccc3)o2)nnc1C1CC1 | 0.5 | 2.0 | 544.6* | -0.9 | 4.3 | -0.4 | -0.2
CCOC(=O)Cn1c(=O)oc2cc(S(=O)(=O)NC(C)(C)CC)ccc21 | -10.9 | -0.9 | 642.7* | 3.0 | / | 0.6 | 0.0
Cc1cccn2c(=O)c3cc(C(=O)NCc4cccnc4)c(=N)n(C(C)C)c3nc12 | -1.1 | 0.0 | 759.4* | / | 4.0 | -0.3 | 0.3
O=C(O)C1C2CCCCC2=C2CCCCC2C1C(=O)c1ccccc1 (configuration not stated) | -0.5 | 1.1 | 394.1* | -2.3 | -3.0 | 0.7 | -0.3
COc1cc(C(c2c(C)[nH][nH]c2=O)c2c(C)[nH][nH]c2=O)cc(OC)c1OC | 5.6 | 1.4 | 674.1* | 17.3 | 2.6 | 0.9 | 0.0
CN=C(Nc1cccnc1)c1ccccc1 | / | 2.2 | 421.2* | -2.2 | -0.8 | -0.1 | 0.1
O=C(C[C@H]1CC[C@H](NC(=O)NC2CCCCC2)[C@@H](CO)O1)NCc1ccc(F)cc1 | / | / | / | -2.3 | / | / | /
C=CCSc1nnc2c(n1)[nH]c1c(C)cccc12 | -3.8 | 5.7 | 531.7* | -0.7 | / | 0.9 | -1.1
COCc1nnc(NC(=O)CC(C)C)s1 | -19.8 | 3.8 | 644.0* | / | 0.6 | 1.2 | 0.4
